What all share (test): NCI-60 one-dose screen, 48 h (100 = growth as untreated, 0 = no growth, -100 = all killed)
The test system of one experiment is DU-145 prostate. Particulars: 10 µM unless noted.
Another experiment deals with K-562 leukemia. To be noted: 10 µM unless noted.
The test system of a further experiment is MALME-3M melanoma. To be noted: 10 µM unless noted.
The subject of a further experiment is RXF 393 renal. Particulars: 10 µM unless noted.
The next experiment relates to SF-268 CNS. Particulars: 10 µM unless noted.
A further experiment relates to SF-295 CNS. Particulars: 10 µM unless noted.
Another experiment deals with SF-539 CNS. Particulars: 10 µM unless noted.
For the next experiment, the system named is UACC-257 melanoma. Particulars: 10 µM unless noted.
The subject of another experiment is M14 melanoma. To be noted: 10 µM unless noted.
In a further experiment the test system is HCT-15 colon. Particulars: 10 µM unless noted.
The next experiment has as its system HT29 colon. To be noted: 10 µM unless noted.
The subject of another experiment is SNB-75 CNS. To be noted: 10 µM unless noted.
In a further experiment the test system is SNB-19 CNS. To be noted: 10 µM unless noted.
The test system of another experiment is U251 CNS. To be noted: 10 µM unless noted.
The test system of a further experiment is PC-3 prostate. To be noted: 10 µM unless noted.
For the next experiment, the system named is SK-MEL-5 melanoma. To be noted: 10 µM unless noted.
The test system of another experiment is UACC-62 melanoma. To be noted: 10 µM unless noted.
For a further experiment, the system named is LOX IMVI melanoma. Particulars: 10 µM.
Another experiment relates to SK-MEL-28 melanoma. To be noted: 10 µM unless noted.
The test system of a further experiment is MDA-MB-231 breast. To be noted: 10 µM unless noted.

Compounds without any hit were thinned out: in the full panel of roughly 83,000, 20% have a hit.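 Plates (96-well) were seeded with cells, treated with compound at one concentration, and incubated for 48 hours before percent growth was determined.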 A number with no mark means an inactive call. The source made the active and inactive calls. How the source made its calls: active means growth percent below 10; inactive means the rest.

Turning to `CC1CC(C)(C)OB(OC(C)CC(C)(C)OB2OC(C)CC(C)(C)O2)O1` (centres undefined), the growth in the experiment with DU-145 prostate was 102%; with K-562 leukemia, 96.1%; with MALME-3M melanoma it was 111%; in the experiment with RXF 393 renal, 116%; in the experiment on SF-268 CNS, 102%; in the experiment on SF-295 CNS, 105%. Further, the growth in the experiment with SF-539 CNS was 104%; with UACC-257 melanoma it was 94.8%; in the experiment with M14 melanoma, -55.3% (active); in the experiment on HCT-15 colon, 104%; in the experiment on HT29 colon, 99.2%; in the experiment with SNB-75 CNS, 115%. Further, the growth in the experiment on SNB-19 CNS is 104%; with U251 CNS it was 94.2%; in the experiment on PC-3 prostate, 97.5%; in the experiment with SK-MEL-5 melanoma it was 101%; in the experiment with UACC-62 melanoma, 106%; in the experiment on LOX IMVI melanoma, 93.7%. Also, the growth in the experiment on SK-MEL-28 melanoma is 104%.

Regarding `COc1ccc(C(Cn2ccnc2)Sc2ccc(Cl)c(Cl)c2)cc1` (centres undefined), the growth is 100% in the experiment on DU-145 prostate; 56.2% in the experiment with K-562 leukemia; 96.1% in the experiment on MALME-3M melanoma; 79.1% in the experiment on MDA-MB-231 breast; 90.9% in the experiment with SF-268 CNS; 95.6% in the experiment with SF-539 CNS. For the same compound, the growth in the experiment with UACC-257 melanoma was 92.1%; with M14 melanoma, 71.6%; with HCT-15 colon, 79.7%; in the experiment with HT29 colon it was 59.6%; in the experiment on SNB-75 CNS, 89.2%; in the experiment on SNB-19 CNS, 98.6%. The growth is 63.1% in the experiment with PC-3 prostate, 77.6% in the experiment with UACC-62 melanoma, 84.4% in the experiment on LOX IMVI melanoma and 85.3% in the experiment with SK-MEL-28 melanoma.

Regarding `CC(C)(C)CC(C)(C)c1ccc(OCCOCCSC(=N)N)cc1`, the growth is 53.8% with DU-145 prostate; 3.14% (active) with K-562 leukemia; -60.8% (active) in the experiment with MALME-3M melanoma; -36.3% (active) in the experiment with RXF 393 renal; 69% with SF-268 CNS; 36.9% with SF-295 CNS. Moreover, the growth is 64.3% in the experiment on SF-539 CNS; 73% in the experiment with UACC-257 melanoma; -67.7% (active) in the experiment with M14 melanoma; 0.972% (active) with HCT-15 colon; -7.31% (active) with HT29 colon; 74.8% in the experiment with SNB-75 CNS. Moreover, the growth with SNB-19 CNS is 73.6%; in the experiment with U251 CNS, 35.9%; in the experiment with PC-3 prostate it was 42.6%; in the experiment on SK-MEL-5 melanoma, -70.2% (active); in the experiment on UACC-62 melanoma it was 75.7%; in the experiment on LOX IMVI melanoma, -81% (active).

Turning to `O=C(/C(Cl)=N/O)c1ccc(-c2ccccc2)cc1`, the growth was 109% in the experiment with DU-145 prostate; 63.8% in the experiment with K-562 leukemia; 24.8% in the experiment with MALME-3M melanoma; 95.4% with RXF 393 renal; 101% in the experiment with SF-268 CNS; 104% in the experiment with SF-295 CNS. In addition, the growth with SF-539 CNS was 96.4%; in the experiment on UACC-257 melanoma it was 99.7%; in the experiment with M14 melanoma it was 96.7%; in the experiment on HCT-15 colon, 94.5%; in the experiment with HT29 colon, 80.1%; in the experiment on SNB-75 CNS, 113%. Besides, the growth in the experiment with SNB-19 CNS was 105%; in the experiment with U251 CNS it was 96.1%; in the experiment with PC-3 prostate it was 98.6%; in the experiment on SK-MEL-5 melanoma it was 98.7%; with UACC-62 melanoma, 97.9%; in the experiment on LOX IMVI melanoma, -41.5% (active). Further, in the experiment on SK-MEL-28 melanoma, the growth is 110%.

As for `Oc1ccccc1N=Cc1ccccc1`, the growth in the experiment on DU-145 prostate is 83.5%; in the experiment with K-562 leukemia it was 48.6%; in the experiment on MALME-3M melanoma, 95.6%; with RXF 393 renal it was 117%; in the experiment with SF-268 CNS, 89.9%; with SF-295 CNS, 111%. Besides, the growth is 108% in the experiment with SF-539 CNS; 94.3% in the experiment on UACC-257 melanoma; 87.6% in the experiment with M14 melanoma; 58.5% with HCT-15 colon; 102% in the experiment with HT29 colon; 132% in the experiment with SNB-75 CNS. Further, the growth is 93.7% with SNB-19 CNS; 89.9% in the experiment on U251 CNS; 36.5% in the experiment on PC-3 prostate; 65.2% in the experiment on SK-MEL-5 melanoma; 98.8% in the experiment with UACC-62 melanoma; 54.7% in the experiment with LOX IMVI melanoma. Also, the growth in the experiment on SK-MEL-28 melanoma was 119%.

Take `COc1ccc2nc3cc(Cl)ccc3c(NCCCCCN3CCCCC3)c2c1`: the growth in the experiment with DU-145 prostate is -3.46% (active); in the experiment with K-562 leukemia, -13.9% (active); in the experiment on MALME-3M melanoma, -84.7% (active); with RXF 393 renal, -72.1% (active); in the experiment on SF-268 CNS, -36.4% (active); with SF-295 CNS it was 43.2%. For the same compound, the growth in the experiment on SF-539 CNS was -89.7% (active); in the experiment with UACC-257 melanoma it was -74.8% (active); in the experiment with M14 melanoma it was -81.9% (active); with HCT-15 colon, -32.2% (active); with HT29 colon, -41.3% (active); with SNB-75 CNS, -98.1% (active). In addition, the growth with SNB-19 CNS was 2.99% (active); in the experiment with U251 CNS it was -74.5% (active); in the experiment on PC-3 prostate, -45.3% (active); with SK-MEL-5 melanoma it was -96.9% (active); with UACC-62 melanoma, -67.9% (active); with LOX IMVI melanoma it was -80.4% (active). Further, in the experiment on SK-MEL-28 melanoma, the growth was -79.9% (active).

Regarding `CCCCOS(=O)(=O)c1ccccc1`, the growth in the experiment with DU-145 prostate is 112%; in the experiment with K-562 leukemia it was 106%; in the experiment with MALME-3M melanoma, 94.5%; in the experiment on MDA-MB-231 breast, 106%; in the experiment on SF-268 CNS, 105%; with SF-295 CNS, 120%. The growth is 102% in the experiment with SF-539 CNS; 106% with UACC-257 melanoma; 112% in the experiment with M14 melanoma; 102% in the experiment on HCT-15 colon; 104% in the experiment on HT29 colon; 85.9% with SNB-75 CNS. Moreover, the growth with SNB-19 CNS was 103%; with U251 CNS, 104%; in the experiment with PC-3 prostate, 101%; with SK-MEL-5 melanoma it was 117%; in the experiment with LOX IMVI melanoma, 97.1%; in the experiment with SK-MEL-28 melanoma, 126%.

With `N#CC1c2ccccc2C=CN1C(=O)CCCl` (centres undefined), the growth is 77.7% with DU-145 prostate; 32.3% in the experiment on K-562 leukemia; 5.05% (active) in the experiment with MALME-3M melanoma; 103% in the experiment with MDA-MB-231 breast; 104% in the experiment with SF-268 CNS; 104% in the experiment on SF-539 CNS. Further, the growth in the experiment on UACC-257 melanoma was 79.9%; in the experiment with M14 melanoma, 97.3%; with HCT-15 colon, 84.9%; in the experiment with HT29 colon, 78.3%; with SNB-75 CNS, 75.9%; with SNB-19 CNS it was 107%. Further, the growth in the experiment on PC-3 prostate was 104%; with SK-MEL-5 melanoma, 101%; in the experiment on UACC-62 melanoma, 106%; with LOX IMVI melanoma, 32.6%; in the experiment with SK-MEL-28 melanoma, 105%.

Consider `CCOC(=O)NC(/C=C/c1ccccc1)NC(=O)OCC`, for which the growth in the experiment with DU-145 prostate is 109%; in the experiment on K-562 leukemia it was 107%; in the experiment with MALME-3M melanoma it was 109%; in the experiment on RXF 393 renal, 121%; in the experiment on SF-268 CNS, 101%; in the experiment on SF-295 CNS it was 104%. The growth in the experiment with SF-539 CNS is 98.9%; with UACC-257 melanoma it was 98.3%; with M14 melanoma it was 103%; in the experiment on HCT-15 colon, 105%; with HT29 colon, 101%; with SNB-75 CNS, 96.6%. For the same compound, the growth in the experiment with SNB-19 CNS is 98.4%; in the experiment with U251 CNS, 94.5%; in the experiment on PC-3 prostate, 96.9%; in the experiment with SK-MEL-5 melanoma, 106%; with UACC-62 melanoma, 97.7%; in the experiment with LOX IMVI melanoma, 99.8%. In addition, in the experiment on SK-MEL-28 melanoma, the growth was 105%.

Values taken from PubChem BioAssay (NCI).
